# In the supplement of paper PMC12350171:
# Where a name gives a salt, the structure may show the parent alone. Values without a mark were called inactive.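 How the source made its calls: active = AUC significantly below DMSO controls by Student t-fit with adjusted P under 0.01; inactive = not significantly reduced.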
# System: Shigella flexneri
# Assay: growth AUC normalised to DMSO control (fraction of control); higher = less growth inhibition, active = hit call of the paper
# Details: 20 µM
# How it was run: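 Pathogens were passaged twice under anaerobic conditions, then inoculated into pre-reduced mGAM plates at a starting OD578 of 0.01, with compound at 20 μM and 1% DMSO, and sealed with breathable membranes. For Haemophilus parainfluenzae, the medium was supplemented with hemin and NAD. OD578 was read every hour for 24 h in three biological replicates. Growth-curve AUC was calculated by the trapezoidal rule up to the exponential-to-stationary transition and normalised to DMSO controls on the same plate.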
row,Compound,growth AUC normalised to DMSO control
1,O=C(NCC(O)CO)c1c(I)c(C(=O)NCC(O)CO)c(I)c(N(CCO)C(=O)CO)c1I (stereo not drawn) [Ioversol],1.03
2,CC(CN(C)C)CN1c2ccccc2Sc2ccccc21 (stereo not drawn) [Trimeprazine tartrate],0.952
3,CCCCC[C@H](O)/C=C/[C@H]1[C@H](O)CC(=O)[C@@H]1CCCCCCC(=O)O [Alprostadil],0.989
4,CCCCOC(=O)c1ccc(O)cc1 [Butylparaben],0.969
5,CN1CCCN=C1/C=C/c1cccc(O)c1 [Oxantel pamoate],1.02
6,Cc1ccc(S(=O)(=O)NC(=O)NN2CC3CCCC3C2)cc1 (stereo not drawn) [Gliclazide],1.04
7,CC1CNc2c(cccc2S(=O)(=O)N[C@@H](CCCNC(=N)N)C(=O)N2CC[C@@H](C)C[C@@H]2C(=O)O)C1 (stereo partly drawn) [Argatroban],1.03
8,CCCCC1C(=O)N(c2ccccc2)N(c2ccc(O)cc2)C1=O (stereo not drawn) [Oxyphenbutazone],1.04
9,COc1c(N2C[C@@H]3CCCN[C@@H]3C2)c(F)cc2c(=O)c(C(=O)O)cn(C3CC3)c12 [Moxifloxacin],0.0275 (active)
10,CN(Cc1ccc(C(C)(C)C)cc1)Cc1cccc2ccccc12 [Butenafine hydrochloride],0.968
11,CC(=O)OCC(=O)[C@@]12N=C(C)O[C@@H]1C[C@H]1[C@@H]3CCC4=CC(=O)C=C[C@]4(C)[C@H]3[C@@H](O)C[C@@]12C [Deflazacort],0.992
12,CN1CCN(C2=Nc3ccccc3Oc3ccc(Cl)cc32)CC1 [Loxapine succinate],0.992
13,CC(C)(C)NCC(O)COc1cccc2c1CCC(=O)N2 (stereo not drawn) [Carteolol hydrochloride],0.985
14,O=C(CCCCCCC(=O)Nc1ccccc1)NO [Vorinostat],1.03
15,O=C1CN(/N=C/c2ccc([N+](=O)[O-])o2)C(=O)N1 [Nitrofurantoin],0.843 (active)
16,N=C(N)NCC1COC2(CCCCC2)O1 (stereo not drawn) [Guanadrel sulfate],0.964
17,CC(=O)Nc1ccc(OCC(O)CNC(C)C)cc1 (stereo not drawn) [Practolol],1.03

row,Compound,growth AUC normalised to DMSO control
1,C[C@H](O)C(=O)Nc1c(I)c(C(=O)NC(CO)CO)c(I)c(C(=O)NC(CO)CO)c1I [Iopamidol],1.08
2,Cc1ncc(CO)c(CO)c1O [Pyridoxine hydrochloride],1.01
3,CC1=C(CC(=O)O)c2cc(F)ccc2/C1=C\c1ccc([S+](C)[O-])cc1 (stereo not drawn) [Sulindac],0.994
4,CC(C)CC(=O)N[C@H](C(=O)N[C@H](C(=O)N[C@@H](CC(C)C)[C@@H](O)CC(=O)N[C@@H](C)C(=O)N[C@@H](CC(C)C)[C@@H](O)CC(=O)O)C(C)C)C(C)C [Pepstatin A],1.03
5,CC(COc1ccccc1)N(CCCl)Cc1ccccc1 (stereo not drawn) [Phenoxybenzamine hydrochloride],1.01
6,CCN[C@H]1CN(CCCOC)S(=O)(=O)c2sc(S(N)(=O)=O)cc21 [Brinzolamide],0.952
7,CCCCOc1cc(C(=O)OCCN(CC)CC)ccc1N [Benoxinate hydrochloride],0.991
8,CNCC[C@@H](Oc1ccccc1C)c1ccccc1 [Tomoxetine hydrochloride],1.02
9,Cc1cc(=O)n(-c2ccccc2)n1C [Antipyrine],1.01
10,OC(Cn1cncn1)(Cn1cncn1)c1ccc(F)cc1F [Fluconazole],1.03
11,O=C1O[C@H]([C@@H](O)CO)C(O)=C1O [Ascorbic acid],1.07
12,"c1ccc(CNc2ncnc3nc[nH]c23)cc1 [Aminopurine, 6-benzyl]",1
13,CC(CCc1ccccc1)NCC(O)c1ccc(O)c(C(N)=O)c1 (stereo not drawn) [Labetalol hydrochloride],0.945
14,OCCN(CCO)c1nc(N2CCCCC2)c2nc(N(CCO)CCO)nc(N3CCCCC3)c2n1 [Dipyridamole],1.01
15,CCCCCCCCNC(C)C(O)c1ccc(SC(C)C)cc1 (stereo not drawn) [Suloctidil],0.995
16,CCCCCCC[N+](CC)(CC)CCCCc1ccc(Cl)cc1 [Clofilium tosylate],0.99
